From publication PMC11006913
Residue numbers refer to the chain shown, from its start.

Assays:
Assay in all cases: PBM; 200 nM protein, PBS
Details in all cases: dsDNA, one strand shown
[1] = biological target: HOXB4 (Homo sapiens, UniProt P17483 148-234)
[2] = biological target: HOXC10 (Homo sapiens, UniProt Q9NYD6 254-340)
[3] = biological target: HOXB4 (Homo sapiens, UniProt P17483 148-234, V174I)
[4] = biological target: HOXC10 (Homo sapiens, UniProt Q9NYD6 254-340, K271E)
[5] = biological target: T1, PAX4 (Homo sapiens, UniProt O43316 9-242, R200K)
T1 sequence: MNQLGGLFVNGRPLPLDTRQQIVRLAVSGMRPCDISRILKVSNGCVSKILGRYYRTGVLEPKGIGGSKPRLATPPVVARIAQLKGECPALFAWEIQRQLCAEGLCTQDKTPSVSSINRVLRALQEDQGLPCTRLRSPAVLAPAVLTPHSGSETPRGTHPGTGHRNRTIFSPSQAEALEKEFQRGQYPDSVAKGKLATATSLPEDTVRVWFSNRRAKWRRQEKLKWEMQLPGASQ

[6] = biological target: T2, PAX4 (Homo sapiens, UniProt O43316 9-242)
T2 sequence: T1 sequence with K192R

[7] = biological target: ALX3 (Homo sapiens, UniProt O95076 139-225, N203Q)
Sequence of ALX3 (Homo sapiens, UniProt O95076 139-225, N203Q) (O95076 139-225 N203Q): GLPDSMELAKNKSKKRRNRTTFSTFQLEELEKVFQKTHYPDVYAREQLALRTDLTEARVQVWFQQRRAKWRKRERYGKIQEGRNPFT

[8] = biological target: T3, PAX4 (Homo sapiens, UniProt O43316 9-242, R200Q)
T3 sequence: T1 sequence with K192Q

[9] = biological target: T4, PAX4 (Homo sapiens, UniProt O43316 9-242, F177V)
T4 sequence: T1 sequence with F169V, K192R

[10] = biological target: ALX3 (Homo sapiens, UniProt O95076 139-225)
Sequence of ALX3 (Homo sapiens, UniProt O95076 139-225) (O95076 139-225): as the sequence (O95076 139-225 N203Q) above, with Q65N counted along it

[11] = biological target: T5, PAX4 (Homo sapiens, UniProt O43316 9-242, F177Y)
T5 sequence: T1 sequence with F169Y, K192R

[12] = biological target: ALX3 (Homo sapiens, UniProt O95076 139-225, L168Q)
Sequence of ALX3 (Homo sapiens, UniProt O95076 139-225, L168Q) (O95076 139-225 L168Q): as the sequence (O95076 139-225 N203Q) above, with L30Q, Q65N counted along it

[13] = biological target: ALX3 (Homo sapiens, UniProt O95076 139-225, L168V)
Sequence of ALX3 (Homo sapiens, UniProt O95076 139-225, L168V) (O95076 139-225 L168V): as the sequence (O95076 139-225 N203Q) above, with L30V, Q65N counted along it

[14] = biological target: T6, PAX4 (Homo sapiens, UniProt O43316 9-242, R227W)
T6 sequence: T1 sequence with K192R, R219W

[15] = biological target: ALX3 (Homo sapiens, UniProt O95076 139-225, N203S)
Sequence of ALX3 (Homo sapiens, UniProt O95076 139-225, N203S) (O95076 139-225 N203S): as the sequence (O95076 139-225 N203Q) above, with Q65S counted along it

[16] = biological target: HOXA7 (Homo sapiens, UniProt P31268 116-202)
Sequence of HOXA7 (Homo sapiens, UniProt P31268 116-202) (P31268 116-202): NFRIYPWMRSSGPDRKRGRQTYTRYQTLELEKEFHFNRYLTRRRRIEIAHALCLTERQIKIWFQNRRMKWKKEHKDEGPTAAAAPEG

[17] = biological target: HOXA7 (Homo sapiens, UniProt P31268 116-202, W177C)
Sequence of HOXA7 (Homo sapiens, UniProt P31268 116-202, W177C) (P31268 116-202 W177C): as the sequence (P31268 116-202) above, with W62C counted along it

[18] = biological target: T7, NKX2-6 (Homo sapiens, UniProt A6NCS4 118-204, R150C)
T7 sequence: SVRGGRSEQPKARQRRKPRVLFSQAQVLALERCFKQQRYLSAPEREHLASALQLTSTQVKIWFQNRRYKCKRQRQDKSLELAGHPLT

[19] = biological target: PRRX1 (Homo sapiens, UniProt P54821 80-166, F113S)
Sequence of PRRX1 (Homo sapiens, UniProt P54821 80-166, F113S) (P54821 80-166 F113S): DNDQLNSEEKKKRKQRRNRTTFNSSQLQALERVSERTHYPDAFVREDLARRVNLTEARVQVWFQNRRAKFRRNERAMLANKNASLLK

[20] = biological target: PRRX1 (Homo sapiens, UniProt P54821 80-166)
Sequence of PRRX1 (Homo sapiens, UniProt P54821 80-166) (P54821 80-166): as the sequence (P54821 80-166 F113S) above, with S34F counted along it

Sequence of HOXB4 (Homo sapiens, UniProt P17483 148-234) (P17483 148-234): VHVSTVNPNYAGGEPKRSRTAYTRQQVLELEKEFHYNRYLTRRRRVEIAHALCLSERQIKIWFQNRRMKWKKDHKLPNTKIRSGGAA
Sequence of HOXB4 (Homo sapiens, UniProt P17483 148-234, V174I) (P17483 148-234 V174I): as the sequence (P17483 148-234) above, with V27I counted along it
Sequence of HOXC10 (Homo sapiens, UniProt Q9NYD6 254-340) (Q9NYD6 254-340): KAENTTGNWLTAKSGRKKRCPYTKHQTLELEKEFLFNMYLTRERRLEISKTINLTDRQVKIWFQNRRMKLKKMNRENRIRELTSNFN
Sequence of HOXC10 (Homo sapiens, UniProt Q9NYD6 254-340, K271E) (Q9NYD6 254-340 K271E): as the sequence (Q9NYD6 254-340) above, with K18E counted along it

Sequence: CAGGGTCC
- binding signal [1]: 7.33 upbm affinity estimate (log intensity, higher = more binding, comparable within an allelic series)
- binding signal [2]: 10 upbm affinity estimate (log intensity, higher = more binding, comparable within an allelic series)
- binding signal [3]: 7.37 upbm affinity estimate (log intensity, higher = more binding, comparable within an allelic series)
- binding signal [4]: 10 upbm affinity estimate (log intensity, higher = more binding, comparable within an allelic series)

Sequence: CGCTGGCC
- binding signal [1]: 7.45 upbm affinity estimate (log intensity, higher = more binding, comparable within an allelic series)
- binding signal [5]: 8.99 upbm affinity estimate (log intensity, higher = more binding, comparable within an allelic series)
- binding signal [6]: 9.12 upbm affinity estimate (log intensity, higher = more binding, comparable within an allelic series)
- binding signal [3]: 7.53 upbm affinity estimate (log intensity, higher = more binding, comparable within an allelic series)
- binding signal [7]: 7.62 upbm affinity estimate (log intensity, higher = more binding, comparable within an allelic series)
- binding signal [8]: 9.12 upbm affinity estimate (log intensity, higher = more binding, comparable within an allelic series)
- binding signal [9]: 9.1 upbm affinity estimate (log intensity, higher = more binding, comparable within an allelic series)
- binding signal [10]: 7.39 upbm affinity estimate (log intensity, higher = more binding, comparable within an allelic series)
- binding signal [11]: 9.14 upbm affinity estimate (log intensity, higher = more binding, comparable within an allelic series)
- binding signal [12]: 7.58 upbm affinity estimate (log intensity, higher = more binding, comparable within an allelic series)
- binding signal [13]: 7.61 upbm affinity estimate (log intensity, higher = more binding, comparable within an allelic series)
- binding signal [14]: 9.18 upbm affinity estimate (log intensity, higher = more binding, comparable within an allelic series)
- binding signal [15]: 7.65 upbm affinity estimate (log intensity, higher = more binding, comparable within an allelic series)

Sequence: ATTGATCC
- binding signal [1]: 10.1 upbm affinity estimate (log intensity, higher = more binding, comparable within an allelic series)
- binding signal [3]: 10 upbm affinity estimate (log intensity, higher = more binding, comparable within an allelic series)

Sequence: GTTCATTA
- binding signal [1]: 13 upbm affinity estimate (log intensity, higher = more binding, comparable within an allelic series)
- binding signal [16]: 10.2 upbm affinity estimate (log intensity, higher = more binding, comparable within an allelic series)
- binding signal [3]: 13.6 upbm affinity estimate (log intensity, higher = more binding, comparable within an allelic series)
- binding signal [17]: 8.87 upbm affinity estimate (log intensity, higher = more binding, comparable within an allelic series)

Sequence: CGGGACCA
- binding signal [1]: 7.51 upbm affinity estimate (log intensity, higher = more binding, comparable within an allelic series)
- binding signal [2]: 10.1 upbm affinity estimate (log intensity, higher = more binding, comparable within an allelic series)
- binding signal [3]: 7.58 upbm affinity estimate (log intensity, higher = more binding, comparable within an allelic series)
- binding signal [18]: 9.71 upbm affinity estimate (log intensity, higher = more binding, comparable within an allelic series)
- binding signal [4]: 10.1 upbm affinity estimate (log intensity, higher = more binding, comparable within an allelic series)

Sequence: CTACCGCC
- binding signal [1]: 7.59 upbm affinity estimate (log intensity, higher = more binding, comparable within an allelic series)
- binding signal [3]: 7.48 upbm affinity estimate (log intensity, higher = more binding, comparable within an allelic series)

Sequence: CCCCCGTA
- binding signal [1]: 7.91 upbm affinity estimate (log intensity, higher = more binding, comparable within an allelic series)
- binding signal [19]: 9 upbm affinity estimate (log intensity, higher = more binding, comparable within an allelic series)
- binding signal [3]: 7.84 upbm affinity estimate (log intensity, higher = more binding, comparable within an allelic series)
- binding signal [7]: 7.68 upbm affinity estimate (log intensity, higher = more binding, comparable within an allelic series)
- binding signal [10]: 7.71 upbm affinity estimate (log intensity, higher = more binding, comparable within an allelic series)
- binding signal [12]: 7.65 upbm affinity estimate (log intensity, higher = more binding, comparable within an allelic series)
- binding signal [13]: 7.65 upbm affinity estimate (log intensity, higher = more binding, comparable within an allelic series)
- binding signal [15]: 7.65 upbm affinity estimate (log intensity, higher = more binding, comparable within an allelic series)
- binding signal [20]: 9.39 upbm affinity estimate (log intensity, higher = more binding, comparable within an allelic series)

Sequence: CCTGATTA
- binding signal [1]: 11.8 upbm affinity estimate (log intensity, higher = more binding, comparable within an allelic series)
- binding signal [3]: 12.4 upbm affinity estimate (log intensity, higher = more binding, comparable within an allelic series)

Sequence: CACGCCGA
- binding signal [1]: 7.66 upbm affinity estimate (log intensity, higher = more binding, comparable within an allelic series)
- binding signal [3]: 7.67 upbm affinity estimate (log intensity, higher = more binding, comparable within an allelic series)

Sequence: CACGAGCC
- binding signal [1]: 7.81 upbm affinity estimate (log intensity, higher = more binding, comparable within an allelic series)
- binding signal [3]: 7.69 upbm affinity estimate (log intensity, higher = more binding, comparable within an allelic series)

Sequence: CAATAAGA
- binding signal [1]: 9.65 upbm affinity estimate (log intensity, higher = more binding, comparable within an allelic series)
- binding signal [3]: 9.56 upbm affinity estimate (log intensity, higher = more binding, comparable within an allelic series)

Sequence: GTTATAGA
- binding signal [1]: 9.85 upbm affinity estimate (log intensity, higher = more binding, comparable within an allelic series)
- binding signal [3]: 9.7 upbm affinity estimate (log intensity, higher = more binding, comparable within an allelic series)

Sequence: ACGCAATA
- binding signal [1]: 9.72 upbm affinity estimate (log intensity, higher = more binding, comparable within an allelic series)
- binding signal [3]: 9.78 upbm affinity estimate (log intensity, higher = more binding, comparable within an allelic series)

Sequence: ATATGATG
- binding signal [1]: 10 upbm affinity estimate (log intensity, higher = more binding, comparable within an allelic series)
- binding signal [3]: 10.1 upbm affinity estimate (log intensity, higher = more binding, comparable within an allelic series)

Sequence: GTGATGGA
- binding signal [1]: 9.37 upbm affinity estimate (log intensity, higher = more binding, comparable within an allelic series)
- binding signal [3]: 9.3 upbm affinity estimate (log intensity, higher = more binding, comparable within an allelic series)

Sequence: CCCGTGCG
- binding signal [1]: 7.96 upbm affinity estimate (log intensity, higher = more binding, comparable within an allelic series)
- binding signal [3]: 7.88 upbm affinity estimate (log intensity, higher = more binding, comparable within an allelic series)

Sequence: GATCGTTA
- binding signal [1]: 12.3 upbm affinity estimate (log intensity, higher = more binding, comparable within an allelic series)
- binding signal [3]: 12.8 upbm affinity estimate (log intensity, higher = more binding, comparable within an allelic series)

Sequence: CTAGGCAG
- binding signal [1]: 8.13 upbm affinity estimate (log intensity, higher = more binding, comparable within an allelic series)
- binding signal [3]: 7.88 upbm affinity estimate (log intensity, higher = more binding, comparable within an allelic series)

Sequence: CCTGTCCC
- binding signal [1]: 7.61 upbm affinity estimate (log intensity, higher = more binding, comparable within an allelic series)
- binding signal [3]: 7.76 upbm affinity estimate (log intensity, higher = more binding, comparable within an allelic series)

Sequence: AACGATAT
- binding signal [1]: 10.7 upbm affinity estimate (log intensity, higher = more binding, comparable within an allelic series)
- binding signal [3]: 10.9 upbm affinity estimate (log intensity, higher = more binding, comparable within an allelic series)

Sequence: CCGTTATC
- binding signal [1]: 9.78 upbm affinity estimate (log intensity, higher = more binding, comparable within an allelic series)
- binding signal [3]: 9.74 upbm affinity estimate (log intensity, higher = more binding, comparable within an allelic series)

Sequence: AATGGTCA
- binding signal [1]: 10.4 upbm affinity estimate (log intensity, higher = more binding, comparable within an allelic series)
- binding signal [3]: 10.5 upbm affinity estimate (log intensity, higher = more binding, comparable within an allelic series)

Sequence: GGACCGAC
- binding signal [1]: 7.66 upbm affinity estimate (log intensity, higher = more binding, comparable within an allelic series)
- binding signal [3]: 7.41 upbm affinity estimate (log intensity, higher = more binding, comparable within an allelic series)

Sequence: ACAACGAT
- binding signal [1]: 9.88 upbm affinity estimate (log intensity, higher = more binding, comparable within an allelic series)
- binding signal [3]: 9.27 upbm affinity estimate (log intensity, higher = more binding, comparable within an allelic series)

Sequence: AGATGATG
- binding signal [1]: 10.8 upbm affinity estimate (log intensity, higher = more binding, comparable within an allelic series)
- binding signal [3]: 11.1 upbm affinity estimate (log intensity, higher = more binding, comparable within an allelic series)

Sequence: ATCGTTCC
- binding signal [1]: 9.81 upbm affinity estimate (log intensity, higher = more binding, comparable within an allelic series)
- binding signal [3]: 9.76 upbm affinity estimate (log intensity, higher = more binding, comparable within an allelic series)

Sequence: GAATGAAC
- binding signal [1]: 8.91 upbm affinity estimate (log intensity, higher = more binding, comparable within an allelic series)
- binding signal [3]: 8.78 upbm affinity estimate (log intensity, higher = more binding, comparable within an allelic series)

Sequence: AACCCCCC
- binding signal [1]: 7.54 upbm affinity estimate (log intensity, higher = more binding, comparable within an allelic series)
- binding signal [3]: 7.42 upbm affinity estimate (log intensity, higher = more binding, comparable within an allelic series)

Sequence: AGACCTAG
- binding signal [1]: 7.5 upbm affinity estimate (log intensity, higher = more binding, comparable within an allelic series)
- binding signal [3]: 7.5 upbm affinity estimate (log intensity, higher = more binding, comparable within an allelic series)

Sequence: CAGGACGC
- binding signal [1]: 7.75 upbm affinity estimate (log intensity, higher = more binding, comparable within an allelic series)
- binding signal [3]: 7.46 upbm affinity estimate (log intensity, higher = more binding, comparable within an allelic series)

Sequence: GTCGATGA
- binding signal [1]: 9.83 upbm affinity estimate (log intensity, higher = more binding, comparable within an allelic series)
- binding signal [3]: 9.24 upbm affinity estimate (log intensity, higher = more binding, comparable within an allelic series)

Sequence: CCGACGGA
- binding signal [1]: 7.67 upbm affinity estimate (log intensity, higher = more binding, comparable within an allelic series)
- binding signal [3]: 7.56 upbm affinity estimate (log intensity, higher = more binding, comparable within an allelic series)

Sequence: CCACAGGC
- binding signal [1]: 7.72 upbm affinity estimate (log intensity, higher = more binding, comparable within an allelic series)
- binding signal [3]: 7.85 upbm affinity estimate (log intensity, higher = more binding, comparable within an allelic series)

Sequence: CGTCGTTA
- binding signal [1]: 10.9 upbm affinity estimate (log intensity, higher = more binding, comparable within an allelic series)
- binding signal [3]: 11 upbm affinity estimate (log intensity, higher = more binding, comparable within an allelic series)

Sequence: TCATTGGA
- binding signal [1]: 10.1 upbm affinity estimate (log intensity, higher = more binding, comparable within an allelic series)
- binding signal [3]: 9.83 upbm affinity estimate (log intensity, higher = more binding, comparable within an allelic series)

Sequence: ATGAGTTA
- binding signal [1]: 10.4 upbm affinity estimate (log intensity, higher = more binding, comparable within an allelic series)
- binding signal [3]: 10.6 upbm affinity estimate (log intensity, higher = more binding, comparable within an allelic series)

Sequence: CCCGAGGA
- binding signal [1]: 7.28 upbm affinity estimate (log intensity, higher = more binding, comparable within an allelic series)
- binding signal [3]: 7.6 upbm affinity estimate (log intensity, higher = more binding, comparable within an allelic series)

Sequence: CCTGGAAG
- binding signal [1]: 7.71 upbm affinity estimate (log intensity, higher = more binding, comparable within an allelic series)
- binding signal [3]: 7.54 upbm affinity estimate (log intensity, higher = more binding, comparable within an allelic series)

Sequence: ATCTATAA
- binding signal [1]: 11 upbm affinity estimate (log intensity, higher = more binding, comparable within an allelic series)
- binding signal [3]: 11.1 upbm affinity estimate (log intensity, higher = more binding, comparable within an allelic series)

Sequence: AGCCGCGG
- binding signal [1]: 7.58 upbm affinity estimate (log intensity, higher = more binding, comparable within an allelic series)
- binding signal [3]: 7.46 upbm affinity estimate (log intensity, higher = more binding, comparable within an allelic series)

Sequence: CAACAGAG
- binding signal [1]: 7.94 upbm affinity estimate (log intensity, higher = more binding, comparable within an allelic series)
- binding signal [3]: 7.66 upbm affinity estimate (log intensity, higher = more binding, comparable within an allelic series)

Sequence: AATACAAG
- binding signal [1]: 9.55 upbm affinity estimate (log intensity, higher = more binding, comparable within an allelic series)
- binding signal [3]: 9.49 upbm affinity estimate (log intensity, higher = more binding, comparable within an allelic series)
